This passage reports cell viability results from the supplement of paper PMC8699584.

Where “and” joins values, the source holds several entries; their conditions need not be identical. Identical values can stand only once. Counter-ions that a name gives are not always drawn. ± gives the standard deviation of the averaged measurements.

A word on the cell viability: it is a read-out of living cells in per cent, often relative to untreated cells.

One test deals with Molm13. Description: cell viability relative to DMSO control (bortezomib = 0%); higher = less growth inhibition. The note with it: 10 nM; 72 h. In outline: (§1)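 FLT3-ITD+ acute myeloid leukemia cells were dispensed onto a library of 679 approved and investigational compounds in 384-well plates, at 1000 cells per well in 50 µL and a single 10 nM dose, for 72 h. The screen was run in duplicate. Cell viability was read by CellTiter-Glo luminescence on an EnVision reader. Values were converted to percentages by per-plate linear regression between DMSO-treated cells (100%) and positive-control-treated cells (0%).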

For another test, the system named is Mv4-11. The description is as above. The conditions noted are these: 10 nM; 72 h. In short, it runs like this: as §1

Take `C[C@@H]1CCN(C(=O)CC#N)C[C@@H]1N(C)c1ncnc2[nH]ccc12`: the cell viability in the test with Molm13 is 109% and 101%; in the test on Mv4-11, 99.7% and 105%.
On to `Cc1ccc(S(=O)(=O)NC(=O)NN2CC3CCCC3C2)cc1` (stereo unspecified) [Gliclazide], for which the cell viability amounted to 98.5 ± 5.5% in the test with Molm13 and 113 ± 6.1% with Mv4-11.
As for `Cc1cncc2cccc(S(=O)(=O)N3CCCNC[C@@H]3C)c12` [(S)-H-1152 (hydrochloride)], the cell viability is 100 ± 4.3% with Molm13 and 101 ± 3% in the test with Mv4-11.
For `CS(=O)(=O)CCNCc1ccc(-c2ccc3ncnc(Nc4ccc(OCc5cccc(F)c5)c(Cl)c4)c3c2)o1` [Lapatinib ditosylate monohydrate], in that order: 137 ± 32% and 108 ± 17%.
In the case of `N#CC(=C(/N)Sc1ccccc1N)/C(C#N)=C(/N)Sc1ccccc1N`, the cell viability in the test with Molm13 came out at 104 ± 12%; in the test with Mv4-11, 129 ± 2.2%.
Take `O=C(NCCCNc1nc(Nc2cccc(CN3CCOCC3)c2)ncc1C1CC1)C1CCC1`: the cell viability in the test with Molm13 is 86.2 ± 18%; in the test on Mv4-11 it was 106 ± 28%.
For `C[C@@H]1O[C@@H](OC[C@H]2O[C@@H](Oc3c(-c4ccc(O)c(O)c4)oc4cc(O)cc(O)c4c3=O)[C@H](O)[C@@H](O)[C@@H]2O)[C@H](O)[C@H](O)[C@H]1O` [Rutin], in that order: 103 ± 1.5% and 113.3 ± 0.28%.
As to `O=c1cc(-c2ccc(O)cc2)oc2cc(O)c(O)c(O)c12` [Scutellarein], the results for the cell viability with Molm13 and with Mv4-11 were 108 ± 3.9% and 100 ± 5.4%, respectively.
As for `CC(C)c1cnn2c(NCc3ccccc3)cc(NCCCCCCN)nc12`, the results for the cell viability in the test with Molm13 and in the test with Mv4-11 were 105 ± 20% and 84 ± 18%, respectively.
With `CCc1cncnc1N1CCN(Cc2nc3ccc(C(F)(F)F)cc3[nH]2)CC1`, the results for the cell viability in the test with Molm13 and with Mv4-11 were 106 ± 32% and 116 ± 7.7%, respectively.
As to `O=S(=O)(NCCNC/C=C/c1ccc(Br)cc1)c1cccc2cnccc12` [H-89 (hydrochloride)], the cell viability in the test on Molm13 worked out at 114 ± 19%; in the test on Mv4-11, 109 ± 5.8%.
For `Cn1cnc2c(F)c(Nc3ccc(Br)cc3Cl)c(C(=O)NOCCO)cc21` [Selumetinib (AZD6244)], the cell viability with Molm13 worked out at 106 ± 18%; in the test with Mv4-11, 106 ± 3.2%.
In the same order, the values of `O=C(O)c1ccc2nc(-c3ccccc3)c(-c3ccccc3)nc2c1` are 98.2 ± 15% and 111.7 ± 0.8%.
For the compound `N#CC1(c2ccc(NC(=O)c3cccnc3NCc3ccncc3)cc2)CCCC1` [Apatinib], the cell viability in the test with Molm13 turned out to be 113 ± 10%; in the test on Mv4-11, 110 ± 1.5%.
On to `CCc1cc(-c2n[nH]c(C)c2-c2ccc3c(c2)OCCO3)c(O)cc1O`, for which the figures for the cell viability in the test on Molm13 and in the test with Mv4-11 were 102 ± 20% and 94.9 ± 12%, respectively.
Regarding `Cc1c(CN2CCN(S(C)(=O)=O)CC2)sc2c(N3CCOCC3)nc(-c3cnc(N)nc3)nc12`, the cell viability is 106 ± 16% in the test on Molm13 and 107 ± 9.6% with Mv4-11.
Regarding `Cc1c(CN2CCN(C(=O)[C@H](C)O)CC2)sc2c(N3CCOCC3)nc(-c3cnc(N)nc3)nc12` [Apitolisib (GDC-0980, RG7422)], the figures for the cell viability in the test on Molm13 and in the test with Mv4-11 were 108 ± 2.2% and 104 ± 14%, respectively.
Turning to `CCn1c(N)c(C(=O)NC)c(=O)c2ccc(C#CC(C)(O)COC)nc21` (stereo unspecified), the cell viability in the test with Molm13 came out at 110 ± 4.6%; in the test with Mv4-11, 115 ± 8.3%.
Take `COc1ccc(C=C(C#N)c2cccnc2)cc1OC`: the cell viability in the test on Molm13 stood at 100 ± 14%; in the test with Mv4-11, 103 ± 0.99%.
In the case of `O=C(NC[C@H](O)CO)c1ccncc1Nc1ccc(I)cc1F`, the cell viability is 91.6% and 95% in the test on Molm13; 103% and 92.3% in the test with Mv4-11.
As to `NC(=O)c1ncn([C@@H]2O[C@H](CO)[C@@H](O)[C@H]2O)c1N` [AICAR (Acadesine)], the figures for the cell viability with Molm13 and in the test on Mv4-11 were 110 ± 7.6% and 111 ± 9.2%, respectively.
`COc1cc2c(Oc3ccc(NC(=O)C4(C(=O)Nc5ccc(F)cc5)CC4)cc3F)ccnc2cc1OCCCN1CCOCC1`: the values for the cell viability in the test with Molm13 and with Mv4-11 were 14.3 ± 2.5% and 15.8 ± 33%, respectively.
As for `O=C1NCCCc2c1oc1ccc(O)cc21`, the values for the cell viability with Molm13 and in the test on Mv4-11 were 107 ± 1.9% and 104 ± 3.1%, respectively.
Regarding `CS(=O)(=O)N1CCN(Cc2cc3nc(-c4cccc5[nH]ncc45)nc(N4CCOCC4)c3s2)CC1`, the cell viability in the test on Molm13 was 89.9 ± 12%; in the test with Mv4-11, 106.7 ± 0.54%.
In the same order, the values of `Nc1nc(OCC2CCCCC2)c2[nH]cnc2n1` are 90.5 ± 11% and 105.62 ± 0.08%.
For `COc1cc2nccc(Oc3ccc(NC(=O)NC4CC4)c(Cl)c3)c2cc1C(N)=O` [Lenvatinib (E7080)], in that order: 112 ± 6.8% and 123 ± 14%.
For `CNC(=O)c1ccccc1Oc1nc(Nc2cc(OC)c(OC)c(OC)c2)ncc1Br`, in that order: 98.7 ± 26% and 107 ± 11%.
`Cc1cncc2cccc(S(=O)(=O)N3CCCN(C(=O)CN)C[C@@H]3C)c12` [(S)-Glycyl-H-1152 (hydrochloride)]: the results for the cell viability with Molm13 and in the test with Mv4-11 were 110 ± 9.1% and 97.4 ± 11%, respectively.
Regarding `Nc1nc(N)c2nc(-c3cccc(O)c3)c(-c3cccc(O)c3)nc2n1`, the figures for the cell viability in the test with Molm13 and with Mv4-11 were 96.7 ± 5% and 120 ± 11%, respectively.
As for `CC#CC(=O)Nc1ccc2ncnc(Nc3cccc(Br)c3)c2c1`, the figures for the cell viability in the test with Molm13 and in the test with Mv4-11 were 99.9 ± 3.4% and 98.9 ± 4.2%, respectively.
As to `Cc1ccc(F)c(NC(=O)Nc2ccc(-c3cccc4[nH]nc(N)c34)cc2)c1` [Linifanib (ABT-869)], the cell viability with Molm13 came to 61.8 ± 4%; in the test with Mv4-11, 73.9 ± 13%.
Regarding `Nc1ncnc2c1ncn2C1OC(COP(=O)(O)O)C(O)C1O` (stereo unspecified) [Adenosine 5'-monophosphate monohydrate], the cell viability in the test on Molm13 was found to be 102 ± 34%; in the test on Mv4-11, 97.2 ± 0.99%.
As to `Nc1cc(C(F)(F)F)c(-c2cc(N3CCOCC3)nc(N3CCOCC3)n2)cn1` [BKM120 (NVP-BKM120, Buparlisib)], the values for the cell viability in the test with Molm13 and in the test with Mv4-11 were 93.7 ± 4.8% and 99.8 ± 2.8%, respectively.
